Source: PubChem BioAssay
Rows were chosen to be rich in hits. Some 2.3% of all compounds tested hit in one or more screens of this group.
Mcl1 Bid PPI: Mcl-1/Bid interaction inhibition; TR-FRET Mcl-1/Bid-Dy647 peptide binding, 1536-well; hit rate 0.97% among 220,000; inhibition, % at 21.7 µM;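 active = compounds that cut the binding signal by more than half at the single screening dose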;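 also: His-tagged Mcl-1 with europium anti-His antibody binding Bid BH3 peptide; 0% = Mcl-1 plus peptide wells and 100% = peptide-only wells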
Bim-Mcl-1: human Bim-Mcl-1 interaction inhibition; Q07820; Bead-based flow cytometry, Bim peptide-Mcl-1 binding; inhibition, % at 10 µM; hit rate 0.1% among 190,000; in the data active = inhibition above about 40%;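 also: 0% = no compound tracer wells and 100% = peptide blocker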
GLD-1 TGE inh: GLD-1-TGE RNA interaction inhibition (C. elegans); inhibition, % at 5.96 µM; hit rate 0.44% among 320,000; purified GLD-1 + fluorescein TGE RNA, fluorescence polarization; Q17339; AID 2280;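 active = percent inhibition above a per-plate cutoff, the plate mean of test compounds plus 3 SD, cut at about 30% in these data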;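 also: 0% = DMSO wells with GLD-1 and probe and 100% = wells lacking GLD-1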
Target sequence (Q17339 whole entry, looked up): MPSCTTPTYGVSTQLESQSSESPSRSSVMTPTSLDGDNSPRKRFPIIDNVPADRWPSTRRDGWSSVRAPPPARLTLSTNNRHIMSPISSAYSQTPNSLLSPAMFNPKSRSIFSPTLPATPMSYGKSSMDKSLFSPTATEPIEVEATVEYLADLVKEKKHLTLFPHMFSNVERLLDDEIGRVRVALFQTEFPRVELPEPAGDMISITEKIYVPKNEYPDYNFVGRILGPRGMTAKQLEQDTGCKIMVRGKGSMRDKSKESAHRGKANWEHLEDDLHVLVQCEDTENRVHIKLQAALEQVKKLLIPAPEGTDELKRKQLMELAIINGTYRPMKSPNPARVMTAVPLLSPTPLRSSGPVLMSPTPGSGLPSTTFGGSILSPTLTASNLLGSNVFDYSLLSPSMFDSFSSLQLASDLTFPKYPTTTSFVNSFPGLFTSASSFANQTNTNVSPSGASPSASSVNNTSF
BCLXL inh: Bcl-xL (human) inhibition. Q07817. GST-Bcl-xL / FITC-Bim BH3 peptide fluorescence polarization. inhibition, % at 10.9 µM. hit rate 0.7% among 320,000;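 active = inhibition above the mean of all tested compounds plus 3 SD, cutoff set per campaign, cut at about 30% in these data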;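 also: 0% = DMSO wells and 100% = unlabeled Bim-BH3 peptide competitor; inhibitors lower millipolarization by displacing the labeled peptide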
Mcl1-Noxa inh: disrupts binding of human Mcl-1 to Noxa peptide. Q07820. TR-FRET Mcl-1/Noxa peptide binding, 2 h. inhibition, % at 21.7 µM. hit rate 1.5% among 220,000. AID 1022;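 active = compounds that cut the protein-peptide binding signal by more than 50% relative to plate controls in a single-dose test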;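 also: His-tagged Mcl-1 with rhodamine Noxa BH3 peptide and terbium anti-His antibody; 0% = Mcl-1 plus Noxa peptide wells and 100% = peptide-only wells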
MCL1-BIM inh: inhibitors of human MCL1 binding to BIM-BH3 peptide; Q07820; GST-MCL1 / FITC-Bim-BH3 fluorescence polarization; inhibition, % at 10.9 µM; hit rate 0.68% among 320,000; AID 2057;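 active = inhibition above the mean inhibition of all tested compounds plus 3 SD, set per campaign, cut at about 40% in these data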;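 also: 0% = DMSO wells and 100% = unlabeled Bim-BH3 peptide control; higher means more loss of mP so more displacement of Bim peptide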
Numbers without * were called inactive; · = not tested or not shown.

SMILES	Mcl1 Bid PPI	Bim-Mcl-1	GLD-1 TGE inh	BCLXL inh	Mcl1-Noxa inh	MCL1-BIM inh
COc1cccc(-n2nnc3c(=O)n(CC(=O)NC4CCCC4)cnc32)c1	9.5	-3.0	5.5	1.9	52.0*	-1.5
COC(=O)C(Cc1ccccc1)NC(=O)CNC(=O)c1ccc(Br)cc1 (configuration not stated)	·	·	7.0	4.5	·	-6.6
CCN(CC)CC(O)Cn1c(C)c(-c2ccccc2)c2cc([N+](=O)[O-])ccc21 (configuration not stated)	·	·	2.1	-3.0	·	9.3
CCCCC(C(=O)OCC)C(N)Cc1ccc(F)cc1 (configuration not stated)	1.5	98.0*	7.1	4.8	24.4	13.8
COc1ccc(C)cc1S(=O)(=O)N(C)CC(=O)NCc1ccco1	94.4*	1.0	4.6	9.7	11.8	8.0
CCCn1c(NCc2ccco2)nc2c1c(=O)n(C)c(=O)n2C	-37.2	-2.0	1.5	2.4	5.1	-0.3
COc1ccc(N2CCN(Cc3nc(-c4ccc(Cl)cc4Cl)no3)CC2)cc1	-78.8	-1.0	5.9	1.4	56.3*	1.2
CCN(C[C@H]1N[C@@](CC)(C(=O)OC)[C@H]2C(=O)N(Cc3ccccc3)C(=O)[C@@H]12)C(=O)c1ccc(C(C)(C)C)cc1	·	·	-0.5	·	·	·
Cc1ccc(NC(=O)C(=O)Nc2ccc(C)cn2)nc1	-22.3	-2.0	-2.3	6.8	-5.1	-2.6
Cc1ccc(S(=O)(=O)CCC(=O)OCc2ccc(Cl)c(Cl)c2)cc1	55.2*	0.0	5.6	-1.5	10.9	-6.0
CCN1/C(=C/C=C/c2oc3ccc4ccccc4c3[n+]2CC)Oc2ccc3ccccc3c21	89.3*	24.0	-69.3	80.1*	20.5	134.6*
O=C(NC(=S)Nc1ccc(-c2ccc(CO)o2)cc1)c1cccs1	-20.4	-3.0	4.5	6.1	63.2*	-0.2
CS(=O)(=O)NN1C(=O)c2ccccc2NC1c1cccc(O)c1 (configuration not stated)	-9.1	5.0	7.4	1.7	4.3	0.2
COc1cc(C(=O)OCn2nnc3ccccc3c2=O)cc(OC)c1OC	62.2*	0.0	3.1	6.1	14.9	5.9
CCOC(=O)c1sc(-c2ccc(C(F)(F)F)cc2)nc1O	-5.7	·	12.2	36.4*	-4.0	35.1
Nc1nc(Cl)cc(NCCc2ccccc2)n1	-15.6	1.0	3.1	3.3	-27.8	9.1
N#Cc1nc(-c2ccc(OCc3ccc(Cl)cc3)cc2)oc1NCc1cccnc1	23.1	1.0	2.7	1.0	56.9*	4.5
Cc1cc2nc(-c3cccnc3SCC(=O)NCc3ccco3)[nH]c2cc1C	-32.7	0.0	8.1	13.1	73.2*	25.0
CN1CCC23c4ccccc4NC1C21CCN(C)C3Nc2ccccc21	·	·	8.6	1.9	·	-1.2
NS(=O)(=O)c1ccc(CNC(=O)c2cc(-c3cccnc3)nc3ccc(Cl)cc23)cc1	·	·	0.6	-5.6	·	-0.2
Cc1cccc(NC(c2ccc(C)s2)c2ccc3ccc(C)nc3c2O)n1 (configuration not stated)	7.4	-4.0	6.7	14.3	67.2*	23.2
Cc1ccc(-c2nnc3ccc(SC(C)C(=O)O)nn23)cc1 (configuration not stated)	-7.9	-2.0	3.8	1.2	77.6*	-0.2
O=C(Cc1ccccc1)NNc1c2ccccc2nc2ccccc12	-45.4	-1.0	7.0	-2.0	4.9	4.1
COc1ccc(CCNC(=O)CCOc2ccc(C(C)(C)C)cc2)cc1OC	·	·	3.1	-0.7	·	-2.0
O=C(CN1CCN(S(=O)(=O)/C=C/c2ccccc2)CC1)NCC(F)(F)F	·	·	-3.0	-0.3	·	2.3
SMILES	Mcl1 Bid PPI	Bim-Mcl-1	GLD-1 TGE inh	BCLXL inh	Mcl1-Noxa inh	MCL1-BIM inh
O=C(/C=C/c1cccc([N+](=O)[O-])c1)Nc1ccc(NC(=O)c2cccs2)cc1	80.9*	1.0	2.4	6.9	58.5*	6.1
Fc1cccc(CSc2ccc(-c3ccco3)nn2)c1	0.3	-8.0	6.7	11.9	7.5	18.9
O=[N+]([O-])c1ccc2[nH]c3nc4ccccc4nc3c2c1	35.6	·	-3.8	14.2	64.0*	23.3
O=C(NCc1cn2ccccc2n1)C1CCC(=O)N(Cc2ccccc2F)C1 (configuration not stated)	·	·	2.7	2.7	·	4.3
Cc1ccccc1CSc1nnc(NC(=O)Cc2cccs2)s1	20.5	-3.0	-0.5	-0.4	66.0*	-5.7
CCN1/C(=C/c2ccc3cc(C)ccc3[n+]2C)Sc2ccc3sccc3c21	-27.6	38.0	·	·	59.8*	·
CCOc1cc(N2CCOCC2)c(OCC)cc1NC(=O)COC(=O)CCOc1cc(C)ccc1C	·	·	5.9	3.0	·	-1.3
O=C(COC(=O)c1cc(S(=O)(=O)N2CCOCC2)ccc1Cl)NCc1ccccc1	·	·	-3.0	·	·	·
C=CCn1c(SCC(=O)c2[nH]c(C)c(C(C)=O)c2C)nnc1-c1ccncc1	5.4	-1.0	-0.9	-1.5	8.4	-4.0
O=C(/C=C1\C(=O)Nc2ccccc21)/C=C1\C(=O)Nc2ccccc21	91.5*	·	·	·	102.2*	·
COc1cc(SC)ccc1C(=O)Nc1cccc(S(=O)(=O)NC2=NCCCCC2)c1	·	·	165.0*	4.7	·	1.7
N#Cc1ccsc1NC(=O)CN1CCCCCC1	-46.5	1.0	14.4	2.6	16.9	2.1
O=C(COc1ccc(Br)cc1)Nc1ccncc1	-8.3	-2.0	4.0	3.2	5.1	2.0
CC(=O)Nc1ccc(C(=S)NCCCO)cc1	-19.7	-2.0	2.7	4.5	4.2	6.3
Cc1ccccc1-c1cc(C(=O)Nc2sc(C)c(C)c2C(N)=O)c2ccccc2n1	3.2	-5.0	0.7	8.2	29.6	8.7
COC(=O)CCC(=O)OC1(C)C(=O)C2=CN(CCCCO)C(c3ccc(OC)cc3)=CC2=C(Br)C1=O (configuration not stated)	·	·	26.0	31.7*	·	40.2*
N#C/C(=C\c1cccnc1)C(=O)Nc1ccc(C(=O)O)cc1	-36.3	-1.0	4.0	3.7	14.6	2.6
Cc1nc(NC(=O)c2ccccc2)sc1-c1csc(NCc2ccco2)n1	-11.8	-2.0	-1.3	-9.2	60.5*	-12.2
Nc1c2c(nc3ccccc13)N(C1CCCCC1)CC2	6.8	0.0	-0.6	6.7	38.8	8.0
O=C(COC(=O)c1ccccn1)NC1CCCCC1	2.3	66.0*	5.3	3.1	3.1	7.9
CCCOC1CCCN(C(=O)c2cc(COc3ccc(F)c(F)c3)on2)C1 (configuration not stated)	·	·	-4.0	1.4	·	3.0
COCCC(=O)N1CCC(Oc2ccc(C(=O)NCCn3cccn3)cc2)CC1	·	·	2.2	-0.2	·	1.6
Cc1ccc(NC(=O)Cn2c(O)c(N=NC(=O)c3cc4ccccc4cc3O)c3ccccc32)cc1	80.2*	5.0	5.7	-0.8	99.1*	-9.1
Cc1cccc(NC(=O)C2CCN(C(=O)NCc3ccccc3)CC2)c1C	·	·	-2.4	7.6	·	5.3
